From a collection of fitness landscapes (doi:10.1126/science.1257360) come the findings set out here.

B1: PhoQ; a variant is named by its letters at X, in order, P23837 (parent)
chain: MKKLLRLFFPLSLRVRFLLATAAVVLVLSLAYGMVALIGYSVSFDKTTFRLLRGESNLFYTLAKWENNKLHVELPENIDKQSPTMTLIYDENGQLLWAQRDVPWLMKMIQPDWLKSNGFHEIEADVNDTSLLLSGDHSIQQQLQEVREDDDDAEMTHSVAVNVYPATSRMPKLTIVVVDTIPVELKSSYMVWSWFIYVLSANLLLVIPLLWVAAWWSLRPIEALAKEVRELEEHNRELLNPATTRELTSLVRNLNRLLKSERERYDKYRTTLTDLTHSLKTPLXXLQXXLRSLRSEKMSVSDAEPVMLEQISRISQQIGYYLHRASMRGGTLLSRELHPVAPLLDNLTSALNKVYQRKGVNISLDISPEISFVGEQNDFVEVMGNVLDNACKYCLEFVEISARQTDEHLYIVVEDDGPGIPLSKREVIFDRGQRVDTLRPGQGVGLAVAREITEQYEGKIVAGESMLGGARMEVIFGRQHSAPKDE

Over roughly 140,000 sequences, “enrichment ratio after two sorts for PhoP signalling” has its median near 0; the highest 2% begin near 11. For the sample, the highest values were picked, then their nearest neighbours and some sequences at random.

The variants in the experiment derive from B1. Description: enrichment ratio after two sorts for PhoP signalling (ratio (wild type AVST 3.29)); higher = more functional. The following applies: with PhoP (E. coli).
Turning to QLDR, the enrichment ratio is at most 0.25.
In the case of GINV it was at most 0.25.
In the case of SIAD it was 7.06.
With YITI, the enrichment ratio was at most 0.25.
For YTPA the value was at most 0.25; for PENS, at most 0.25.
In the case of SNDM it was at most 0.25.
In the case of FTCQ it was 7.15; in that of YECI, 0.32.
As to YEQP, the enrichment ratio was at most 0.25.
For YEES the value was at most 0.25.
For YECS the value was 14.8; for YECK, at most 0.25; for YECQ, 30.7.
In the case of YECV it was 22.8; in that of FTCV, 0.528.
Regarding FTCC, the enrichment ratio was at most 0.25.
In the case of YECH it was 6.45.
For YECC the value was 56.2; for PGAC, at most 0.25.
For FIVG the value was at most 0.25.
Regarding QDLS, the enrichment ratio was at most 0.25.
In the case of SSLG it was 16.1; in that of SILG, 8.57.
Turning to TSLG, the enrichment ratio was 14.5.
For KSLG the value was at most 0.25.
As for PSLG, the enrichment ratio is at most 0.25.
In the case of SRLG it was at most 0.25.
In the case of YYHP it was at most 0.25; in that of DLTQ, at most 0.25.
With ANPT, the enrichment ratio is at most 0.25.
For IPMM the value was at most 0.25; for IGGM, at most 0.25; for VHMM, at most 0.25.
IQMM: the enrichment ratio was at most 0.25.
In the case of IGMM it was 18.5; in that of HIMM, at most 0.25; in that of ITMM, 17.7.
Regarding VAMM, the enrichment ratio is 12.8.
For TAMM the value was 2.2; for IGWM, at most 0.25; for VLMM, at most 0.25.
In the case of GAMM it was 14.4; in that of MRMA, at most 0.25; in that of HQRH, at most 0.25.
In the case of GEDN it was at most 0.25; in that of YNEG, at most 0.25; in that of KEMR, at most 0.25.
In the case of WIRK, the enrichment ratio was at most 0.25.
In the case of EEFA it was at most 0.25; in that of YYMT, at most 0.25.
For TQCW the value was 0.964; for PSYG, at most 0.25.
For EPIL the value was at most 0.25.
Regarding IAMM, the enrichment ratio is 13.5.
In the case of LAMM it was 14.3; in that of LTMM, 2.28.
For LLMM the value was at most 0.25.
For ISMM the value was 5.78; for KAMM, at most 0.25.
Consider MTSV, for which the enrichment ratio worked out at 0.634.
For QESV the value was 29.9; for QPSV, at most 0.25; for AESV, 14.8.
As for QRSV, the enrichment ratio is at most 0.25.
In the case of MDSV it was at most 0.25; in that of NESV, at most 0.25.
For MKSV the value was at most 0.25; for TESV, 26.1; for MESV, 24.5.
On to AHSV, for which the enrichment ratio was at most 0.25.
For ARSV the value was at most 0.25.
For IESV the value was at most 0.25; for IVVM, at most 0.25.
For GAFT the value was at most 0.25.
In the case of TQPA, the enrichment ratio is at most 0.25.
Regarding WQTI, the enrichment ratio is at most 0.25.
Consider MSAY, for which the enrichment ratio worked out at 7.95.
In the case of NSEQ it was at most 0.25; in that of IQME, at most 0.25; in that of FQMY, at most 0.25.
For TQME the value was 17.2.
For NQMY the value was at most 0.25.
TQMY: the enrichment ratio stood at 12.5.
In the case of WQME it was at most 0.25.
For KHFI the value was at most 0.25.
In the case of MHHY it was at most 0.25; in that of RLFV, at most 0.25.
In the case of ACHF, the enrichment ratio is at most 0.25.
Take AWVF: the enrichment ratio is at most 0.25.
For ATVF the value was 16.1; for YTVF, 0.29; for ACVF, 11.9.
In the case of ALVF it was 0.451; in that of LWTN, at most 0.25.
As for FKQC, the enrichment ratio was at most 0.25.
For the variant IVWE, the enrichment ratio is at most 0.25.
Consider GEIC, for which the enrichment ratio was 45.3.
In the case of GGIY it was 2.45; in that of GEFC, at most 0.25.
For GNIS the value was 5.86; for GNIY, at most 0.25.
For GEIS the value was 20.8; for GEIY, 23.
For the variant GERC, the enrichment ratio is at most 0.25.
Regarding GEIV, the enrichment ratio worked out at 8.51.
For IKLA the value was at most 0.25; for LNNT, at most 0.25.
For FNGW the value was at most 0.25; for YVPF, at most 0.25; for LTCT, at most 0.25.
In the case of FKRE it was at most 0.25; in that of TTCA, 9.39.
Turning to LPWS, the enrichment ratio was at most 0.25.
On to GDTH, for which the enrichment ratio is at most 0.25.
Regarding LVNA, the enrichment ratio was at most 0.25.
For HQNP the value was at most 0.25.
In the case of ANKA it was at most 0.25.
For ANMT the value was 12.2; for AQMI, at most 0.25; for KKAT, at most 0.25.
As to AIAT, the enrichment ratio turned out to be 19.3.
As to ANKK, the enrichment ratio was at most 0.25.
For the variant MEMT, the enrichment ratio was at most 0.25.
As for AKMT, the enrichment ratio came to 52.1.
In the case of AKAT it was 3.68; in that of NQMT, at most 0.25; in that of AQMT, 23.8.
In the case of TKMT it was 6.64.
In the case of FGIN it was at most 0.25; in that of RFYE, at most 0.25.
With FYWY, the enrichment ratio was at most 0.25.
For ITNK the value was at most 0.25; for QYEG, at most 0.25; for HPNG, at most 0.25.
For WHVS the value was at most 0.25.
For TMMI the value was 0.351; for WHFQ, 1.98.
With DQQP, the enrichment ratio was at most 0.25.
For FHPL the value was at most 0.25.
In the case of LVAW it was 0.304.
As to ATMT, the enrichment ratio is at most 0.25.
As to AIMT, the enrichment ratio stood at 22.8.
Consider AIAR, for which the enrichment ratio amounted to 19.7.
In the case of VHMT it was at most 0.25; in that of AKAR, at most 0.25; in that of KKAR, at most 0.25.
In the case of SVWQ it was at most 0.25; in that of KVQS, at most 0.25; in that of MAFM, 14.7.
For MIGM the value was 2.52; for MKFM, at most 0.25.
With KAFM, the enrichment ratio was at most 0.25.
For GTFM the value was at most 0.25.
For MIFM the value was 15.8; for YTFM, at most 0.25.
Consider MTFM, for which the enrichment ratio is 17.1.
As to NAFM, the enrichment ratio was at most 0.25.
Take DKSF: the enrichment ratio was at most 0.25.
As for TGQA, the enrichment ratio amounted to 3.89.
For FELW the value was at most 0.25; for SMQN, at most 0.25.
As for SMIV, the enrichment ratio is at most 0.25.
For SMTH the value was 4.57.
For SMQH the value was 14.9; for SMMV, 17.9.
In the case of SMPV it was at most 0.25; in that of SMWH, at most 0.25; in that of SMGH, 1.91.
In the case of SMNL, the enrichment ratio is 2.56.
For SMKH the value was at most 0.25.
For SMMH the value was 15.6; for SMMN, 19.5; for NSPY, at most 0.25.
For PHRW the value was at most 0.25; for NLYI, at most 0.25.
For the variant HIPQ, the enrichment ratio is at most 0.25.
In the case of SEHH it was at most 0.25; in that of NIQH, at most 0.25; in that of NTWT, at most 0.25.
In the case of PEAN it was at most 0.25.
As for VIAY, the enrichment ratio was at most 0.25.
With PFVI, the enrichment ratio is at most 0.25.
For GNDM the value was at most 0.25; for GENQ, at most 0.25.
For SMMW the value was at most 0.25.
In the case of SMMC it was 16.1; in that of SMMI, 5.18.
Regarding DMMC, the enrichment ratio is at most 0.25.
For SMFC the value was at most 0.25.
In the case of SMMS it was 14.6.
In the case of DVQM it was at most 0.25; in that of PNYR, at most 0.25; in that of AGHK, at most 0.25.
Regarding HLLG, the enrichment ratio is at most 0.25.
